Measurements from PubChem BioAssay (EPA / NIEHS).
“And” between values parts separate entries of the source, which are not always exact repeats. Identical values can stand only once. The source made the active and inactive calls. The calls were made as follows: active = hit-call score of the fitted dose curve at least 0.9, where 1 is the maximum; inactive = score below 0.9.

The compounds below were run on Monokine induced gamma interferon (MIG), CXCL9 (gene 4283) (assay: BSK_SAg_MIG: BioMAP Diversity Plus: SAg Assay for Monokine induced gamma interferon (MIG) Biomarker Activity (AID 2283092)). Settings: primary human HUVEC with PBMC; actives raise or lower the signal.
In short: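 Measures CXCL9 protein by ELISA in a human vascular primary-cell co-culture (umbilical vein endothelium with PBMC) 24 h after chemical addition. Activity is scored up or down from the DMSO control.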

Structure (SMILES)	outcome	AC50
O=C(c1ccccc1)C1CCCCC1	inactive	
S=C(S)NCCNC(=S)S.[Mn+2].[S-]C([S-])=NCCN=C([S-])[S-].[Zn+2]	inactive	
OB(O)O	inactive	
CCN(Cc1c(F)cccc1Cl)c1c([N+](=O)[O-])cc(C(F)(F)F)cc1[N+](=O)[O-]	inactive	
CCCCC(CC)COC(=O)c1ccccc1C(=O)O (stereo not given)	inactive	
c1ccc(Nc2ccccc2)cc1	inactive	
CCOC(=O)C(C)Oc1ccc(Oc2cnc3cc(Cl)ccc3n2)cc1 (stereo not given)	inactive	
CC(C)CCCCCCc1ccc(O)cc1		9.25 µM (active)
N#CSCSc1nc2ccccc2s1		11.6 µM (active) and 9.68 µM (active)
CCCN(CCC)c1c([N+](=O)[O-])cc(C(F)(F)F)c(N)c1[N+](=O)[O-]		31.7 µM (active)
O=C(O)c1ccccc1	inactive	
O=C(O)C1(C(=O)Nc2ccc(Cl)cc2Cl)CC1	inactive	
CC(=O)S[C@@H]1CC2=CC(=O)CC[C@]2(C)[C@H]2CC[C@@]3(C)[C@@H](CC[C@@]34CCC(=O)O4)[C@H]12		25.7 µM (active)
CCCN(CCC)C(=O)SCC	inactive	
Cc1nn(C)c(Oc2ccccc2)c1C=NOCc1ccc(C(=O)OC(C)(C)C)cc1		19 µM (active)
CCCCOCCOCCOCc1cc2c(cc1CCC)OCO2	inactive	
CC1(C)C(C=C(Cl)Cl)C1C(=O)OCc1cccc(Oc2ccccc2)c1 (stereo not given)	inactive	
CCOC(=O)C(C)Oc1ccc(Oc2nc3ccc(Cl)cc3o2)cc1 (stereo not given)	inactive	
CCC(O)=C1C(=O)CC(C(=O)O)CC1=O (stereo not given)	inactive	
CCSC(=O)N(CC(C)C)CC(C)C	inactive	
C[C@]12CC[C@@H]3c4ccc(O)cc4C[C@@H](CCCCCCCCCS(=O)CCCC(F)(F)C(F)(F)F)[C@H]3[C@@H]1CC[C@@H]2O (stereo not given in full)	inactive	
COC(=O)c1ccc(I)cc1S(=O)(=O)NC(=O)Nc1nc(C)nc(OC)n1	inactive	
C#C[C@]1(O)CC[C@H]2[C@@H]3CCC4=CC(=O)CC[C@@H]4[C@H]3CC[C@@]21CC	inactive	
CCOC(=O)c1ccc(O)cc1	inactive	
c1ccc2[nH]c(-c3cscn3)nc2c1	inactive	
CCNc1nc(N)nc(Cl)n1	inactive	
CCCCOC(=O)C(C)Oc1ccc(Oc2ccc(C(F)(F)F)cn2)cc1 (stereo not given)	inactive	
CCOC(=O)NCCOc1ccc(Oc2ccccc2)cc1	inactive	
CSC(=O)c1cccc2nnsc12	inactive	
CC(C)(c1ccc(O)cc1)c1ccc(O)cc1	inactive	
